The supplement of paper PMC7411054

Assays:
Conditions in all cases: treatment time: 24 h
[1] = tested on: A549-ACTB-RAB5A; assay: lowest phenotypically active concentration; higher = less potent
Outline: (§1)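 Live-cell features were measured per well and normalised to solvent control wells after fifteen gene-edited A549, HepG2 and WPMY1 reporter lines had been treated for 24 h at 0.3, 1, 3 or 9 µM in four wells each. A condition was deviating when ≥3 of 4 wells sat beyond the 95th percentile of control Euclidean distances. It was reproducible when the median replicate Pearson correlation exceeded the 95th percentile of non-replicates. Phenotypic activity demanded both.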

[2] = tested on: A549-CANX-COX4; assay: as above
Outline: as §1

[3] = tested on: A549-GM130-SQSTM1; assay: as above
Outline: as §1

[4] = tested on: A549-TP53BP1-CLTA; assay: as above
Outline: as §1

[5] = tested on: A549-TUBA1B-RELA; assay: as above
Outline: as §1

[6] = tested on: HepG2-GM130-SQSTM1; assay: as above
Outline: as §1

[7] = tested on: A549-ACTB-RAB5A; assay: phenotypically active (imaging signature differs from DMSO and reproducible) at any of 0.3-9 uM (binary (1 = active, 0 = inactive)); higher = active
Outline: as §1

[8] = tested on: A549-CANX-COX4; assay: as above
Outline: as §1

[9] = tested on: A549-GM130-SQSTM1; assay: as above
Outline: as §1

[10] = tested on: A549-TP53BP1-CLTA; assay: as above
Outline: as §1

[11] = tested on: A549-TUBA1B-RELA; assay: as above
Outline: as §1

[12] = tested on: HepG2-ACTB-RAB5A; assay: as above
Outline: as §1

[13] = tested on: HepG2-CANX-COX4; assay: as above
Outline: as §1

[14] = tested on: HepG2-GM130-SQSTM1; assay: as above
Outline: as §1

[15] = tested on: HepG2-TP53BP1-CLTA; assay: as above
Outline: as §1

[16] = tested on: HepG2-TUBA1B-RELA; assay: as above
Outline: as §1

[17] = tested on: WPMY1-CANX-COX4; assay: as above
Outline: as §1

[18] = tested on: WPMY1-GM130-SQSTM1; assay: as above
Outline: as §1

[19] = tested on: WPMY1-TP53BP1-CLTA; assay: as above
Outline: as §1

[20] = tested on: WPMY1-TUBA1B-RELA; assay: as above
Outline: as §1

CCN(CC)c1ccc(/C=N/NC(=O)c2ccncc2)c(O)c1
1 µM: lowest phenotypically active concentration [2] | lowest phenotypically active concentration [3] | lowest phenotypically active concentration [4] | lowest phenotypically active concentration [5]
active: phenotypically active [7] 1 | phenotypically active [8] 1 | phenotypically active [9] 1 | phenotypically active [10] 1 | phenotypically active [11] 1 | phenotypically active [12] 1 | phenotypically active [13] 1 | phenotypically active [14] 1 | phenotypically active [15] 1 | phenotypically active [16] 1 | phenotypically active [17] 1 | phenotypically active [18] 1 | phenotypically active [19] 1 | phenotypically active [20] 1
≤ 0.3 µM: lowest phenotypically active concentration [1] | lowest phenotypically active concentration [6]

Cc1cc(/N=N/c2ccc(S(=O)(=O)Nc3ccccn3)cc2)c(N)cc1O
active: phenotypically active [7] 1 | phenotypically active [8] 1 | phenotypically active [9] 1 | phenotypically active [10] 1 | phenotypically active [11] 1 | phenotypically active [12] 1 | phenotypically active [13] 1 | phenotypically active [14] 1 | phenotypically active [15] 1 | phenotypically active [16] 1 | phenotypically active [17] 1 | phenotypically active [18] 1 | phenotypically active [19] 1 | phenotypically active [20] 1
9 µM: lowest phenotypically active concentration [1] | lowest phenotypically active concentration [2] | lowest phenotypically active concentration [3] | lowest phenotypically active concentration [4] | lowest phenotypically active concentration [5]
3 µM: lowest phenotypically active concentration [6]

COc1cccc(-c2cc(F)ccc2[C@H]2Cc3nc(N)nc(C)c3C(=O)N2)n1
≤ 0.3 µM: lowest phenotypically active concentration [1] | lowest phenotypically active concentration [2] | lowest phenotypically active concentration [3] | lowest phenotypically active concentration [4] | lowest phenotypically active concentration [5] | lowest phenotypically active concentration [6]
active: phenotypically active [7] 1 | phenotypically active [8] 1 | phenotypically active [9] 1 | phenotypically active [10] 1 | phenotypically active [11] 1 | phenotypically active [12] 1 | phenotypically active [13] 1 | phenotypically active [14] 1 | phenotypically active [15] 1 | phenotypically active [16] 1 | phenotypically active [17] 1 | phenotypically active [18] 1 | phenotypically active [19] 1 | phenotypically active [20] 1

Cn1cc(-c2[nH]c3cc(NC(=O)[C@H](N)C4CCCCC4)cc4c3c2C=NNC4=O)cn1
1 µM: lowest phenotypically active concentration [6]
3 µM: lowest phenotypically active concentration [4]
9 µM: lowest phenotypically active concentration [1] | lowest phenotypically active concentration [2] | lowest phenotypically active concentration [3] | lowest phenotypically active concentration [5]
active: phenotypically active [7] 1 | phenotypically active [8] 1 | phenotypically active [9] 1 | phenotypically active [10] 1 | phenotypically active [11] 1 | phenotypically active [12] 1 | phenotypically active [13] 1 | phenotypically active [14] 1 | phenotypically active [15] 1 | phenotypically active [16] 1 | phenotypically active [17] 1 | phenotypically active [18] 1 | phenotypically active [19] 1 | phenotypically active [20] 1

CN1c2ccccc2C(=O)N2CCc3c([nH]c4ccccc34)[C@H]21 [Evodiamine]
1 µM: lowest phenotypically active concentration [1] | lowest phenotypically active concentration [2] | lowest phenotypically active concentration [3] | lowest phenotypically active concentration [5]
active: phenotypically active [7] 1 | phenotypically active [8] 1 | phenotypically active [9] 1 | phenotypically active [10] 1 | phenotypically active [11] 1 | phenotypically active [12] 1 | phenotypically active [13] 1 | phenotypically active [14] 1 | phenotypically active [15] 1 | phenotypically active [16] 1 | phenotypically active [17] 1 | phenotypically active [18] 1 | phenotypically active [19] 1 | phenotypically active [20] 1
3 µM: lowest phenotypically active concentration [4] | lowest phenotypically active concentration [6]

C[C@@H](Oc1cc(-n2cnc3ccc(CN4CCN(C)CC4)cc32)sc1C(N)=O)c1ccccc1C(F)(F)F
active: phenotypically active [7] 1 | phenotypically active [8] 1 | phenotypically active [9] 1 | phenotypically active [10] 1 | phenotypically active [11] 1 | phenotypically active [12] 1 | phenotypically active [13] 1 | phenotypically active [14] 1 | phenotypically active [15] 1 | phenotypically active [16] 1 | phenotypically active [17] 1 | phenotypically active [18] 1 | phenotypically active [19] 1 | phenotypically active [20] 1
≤ 0.3 µM: lowest phenotypically active concentration [1] | lowest phenotypically active concentration [2] | lowest phenotypically active concentration [3] | lowest phenotypically active concentration [4] | lowest phenotypically active concentration [5] | lowest phenotypically active concentration [6]
